According to article PMC10163288:
The list is a sample of the results. The hit rate among all sequences tested is not known here.

B1: il10ra_site1_normal_mot_HHH_b2_00033_000000036_0001_41_54_H_._HHH_b1_08598_0001_0000300016_0000002_0 (protein)
chain: SSSSSSSDFQELALRALRLLIKRNDKELFQELWRLVKEIAEHGDPELREELEEFLEEISSSSSSS
B2: il10ra_site1_sap_19_mot_2fa031a62b9321f410fa37cb4b35ac9e_0001_af2_000000160_0001_1_14_H_._HHH_b2_08251_af2_0001_0000200005_0000002_0_0001 (protein)
chain: SSSSSDQEEAVELSLEAFRLALRGDPEEARRVLEEALELAEEAGDERMAKVIRDMLRALSSSSSS
B3: il10ra_site1_normal_mot_HHH_b2_00475_000000107_0001_44_57_H_._HHH_b2_01638_af2_0001_0000200008_0000002_0 (protein)
chain: SSSSEEEQRVAELLFRALRLLAEGNPEEAEKVVEEAQKLAEENNDEELRKYVEILRHFIESHSSS
B4: il10ra_site1_sap_16_mot_8756ee2cf497b5429c717dfc0c0bcfd6_0001_000000186_0001_1_13_H_._HHH_b1_03338_0001_0000100002_0000003_0_0001 (protein)
chain: SSSSTLEWSVKFMLEIVEELLERGDKEKAEHLLEALLRHLKEAGDPELLREVEELLEEVRKSSSS
B5: il10ra_site1_normal_mot_HHH_b2_02116_af2_000000165_0001_41_55_H_._HHH_b1_06457_0001_0000100001_0000001_0 (protein)
chain: SSSDHERAVELLLRAAEIAFERGNPHQARAAIRLAREIAERINDEELEELVEEVERRLEESSSSS
B6: il10ra_site1_sap_14_mot_HHH_b1_08411_af2_000000053_0001_1_20_H_._HHH_b1_08108_0001_0000200028_0000001_0_0001 (protein)
chain: SSSSSSDEYREAYELIEEAFHIEDEEEARELLEEAKELAERAGNWALRFAIQLLLEDLSSSSSSS
B7: il10ra_site1_sap_24_mot_HHH_b1_06912_af2_000000235_0001_1_15_H_._HHH_b1_04651_0001_0000100003_0000001_0_0001 (protein)
chain: SSSSDQELYRKVEELIEEAIELQRRGNPEEARRLLEELLEELEELNNPNMLYNVRHLLKAISSSS
B8: il10ra_site1_sap_19_mot_HHH_b1_05021_af2_000000167_0001_42_56_H_._HHH_b1_02196_0001_0000400015_0000002_0_0001 (protein)
chain: SSSSDAEEYLREVAVELLELFREGDPEKAEELLEEAREFLEEKGNRELVRMIEFQFRASEWSSSS
B9: il10ra_site1_normal_mot_HHH_b1_02397_af2_000000085_0001_39_57_H_._HHH_b1_03194_0001_0000100004_0000002_0 (protein)
chain: SSSSSSDVEELLERLEELLEEGNHEEAARLLQEALRHAFRNSDPELLKELHEFAKRLASSSSSSS
B10: il10ra_site1_sap_15_mot_HHH_b1_03531_000000273_0001_41_54_H_._HHH_b2_00993_0001_0000200012_0000001_0_0001_af2pred_0001 (protein)
chain: SSSSTEEEIRELLEEVEELIERGNNHEAAKLLKKLAELISELNNDELLKELRELAQLVIRVSSSS
B11: il10ra_site1_normal_mot_HHH_b1_06789_af2_000000041_0001_1_20_H_._HHH_b2_03029_0001_0000300011_0000002_0 (protein)
chain: SSSSSAEYLVRQALKAAKRLYEQGDPERAKEAIEIAENLARNANNPELEKLVEEFAEELENSSSS
B12: il10ra_site1_normal_mot_HHH_b2_00033_000000036_0001_41_54_H_._HHH_b1_00990_0001_0000100001_0000001_0 (protein)
chain: SSSDETEEASELAAEAIRLAIRLGDEEIFQELWELFKLVIREGDPEVTERLEELLEELRERSSSS
B13: il10ra_site1_sap_20_mot_HHH_b1_02766_af2_000000078_0001_42_56_H_._HHH_b2_04892_0001_0001000047_0000001_0_0001 (protein)
chain: SSSSDELSEEAMKLIERASELDQNGNPEEAKEVLERAEELAEEAGNRVLAWNIRFLLRRLSSSSS
B14: il10ra_site1_sap_22_mot_HHH_b2_03328_af2_000000127_0001_1_19_H_._HHH_b1_06177_0001_0000200023_0000001_0_0001 (protein)
chain: SSSSTQELYELLRRIVELDHKGNLEEAERLLEELEELARERNDPNIRMQVEFLEEIIRRNLSSSS
B15: il10ra_site1_normal_mot_HHH_b1_04514_000000156_0001_1_18_H_._HHH_b1_03241_0001_0000100007_0000001_0 (protein)
chain: SSSSYEEVKELIEEIIELAREGNPEEAEKVLRELERLAEELNNPAIRFVVRLLEEVIERQSSSSS
B16: il10ra_site1_sap_15_mot_HHH_b2_02354_af2_000000157_0001_40_56_H_._HHH_b1_07270_0001_0000500051_0000001_1_0001 (protein)
chain: SSSSSEQERAALRFAKWLIEIIEETGNPSARRSLEVMLWLLERINSEEAEELLKEAEELLSSSSS
B17: il10ra_site1_normal_mot_39ab2cb694c8b9c1dc7e65c0d672c93e_0001_000000036_0001_53_65_H_._HHH_b1_05574_0001_0000300023_0000001_0 (protein)
chain: SSSSSEEERIEELIEEAKELLERGNPEEALELVLEALRLAYQNRNAELLQELWRLAKEIASSSSS
B18: il10ra_site1_normal_mot_HHH_b2_05548_000000224_0001_41_54_H_._HHH_b1_07835_0001_0000100002_0000002_0_af2pred_0001 (protein)
chain: SSSSSDEEVEQLLEEAERLLKEGNPEEAAKVVAKAAELALELGNVELIKLVVELLRLIANSSSSS
B19: il10ra_site1_normal_mot_HHH_b1_00999_000000080_0001_41_55_H_._HHH_b1_01870_0001_0000600018_0000001_0 (protein)
chain: SSSSSSSEEEVEELLEEAKEIDDPREAARVLQEATHIALRNQNPELLRLVWEVVKRLGSSSSSSS
B20: il10ra_site1_normal_mot_HHH_b2_04945_000000076_0001_1_19_H_._HHH_b2_05056_0001_0000400022_0000001_0 (protein)
chain: SSSSTDELFEEVRRIIEEAVRLYREGNPEEARRLVEEALELAEENNNFALVFALEHLLRDLSSSS
B21: il10ra_site1_normal_mot_HHH_b2_07144_000000289_0001_1_18_H_._HHH_b2_04284_0001_0000200013_0000001_1 (protein)
chain: SSSSSENHRAYELSREAAELLRQGNEEEAREVLEEVKEIAEEANNPILEFAARAIEKAVNSSSSS
B22: il10ra_site1_normal_mot_HHH_b2_01032_000000296_0001_1_18_H_._HHH_b1_04384_af2_0001_0000600026_0000001_1 (protein)
chain: SSSSSDEEEELLELSRQAFELALRGNPEEAREVLEEAERLARELGDERLLRLVEELLQALSSSSS
B23: il10ra_site1_sap_16_mot_HHH_b2_00093_af2_000000025_0001_40_54_H_._HHH_b1_03751_0001_0001000047_0000001_0_0001_af2pred_0001 (protein)
chain: SSSSSEEERFYQLLLEALRLARRLNDEEVEEELRELLEEYKQKGDPRVEERIEELLKELRSSSSS
B24: il10ra_site1_sap_29_mot_HHH_b2_02354_af2_000000157_0001_40_56_H_._ems_3hM_2942_af2_0001_0000100002_0000002_1_0001_af2pred_0001 (protein)
chain: SSSSTAEEDVRLAIAAAELALKAGDPEKARRALEIAKLIARQGNNPELEEELEELEEEINSSSSS
B25: il10ra_site1_normal_mot_HHH_b2_00479_000000091_0001_1_12_H_._HHH_b2_03388_af2_0001_0000400024_0000002_0 (protein)
chain: SSSSTEENDEVYKLIREALELMARGNPEEARKVLEEAEEILEELNNRVLLFNVRFLLRELGSSSS
B26: il10ra_site1_normal_mot_HHH_b1_05056_000000217_0001_1_20_H_._HHH_b2_04661_af2_0001_0000500034_0000002_0 (protein)
chain: SSSSDEEELEELLEKLEELAEKGDRERFLELVLRLSELIFRLGDKEALQRLWELVREFLRRSSSS
B27: il10ra_site1_normal_mot_HHH_b2_02337_000000026_0001_38_52_H_._HHH_b2_04776_0001_0000200023_0000003_0 (protein)
chain: SSSSSSEEEEEIEELLEQLERAKSDEEISEVALRLVRLIWELNNQELLQRLWEIVKRLASSSSSS
B28: il10ra_site1_normal_mot_HHH_b2_04274_000000146_0001_1_19_H_._5a9ba470ffdefe7bbe7d066b6a6aec3b_0001_af2_0001_0000200013_0000001_1_af2pred_0001 (protein)
chain: NELVKAIRLLLQRFADDPEVLRVLRRILKLSLEDPEEAVELLLELAEKLGDPEVEELAREVERRR
B29: il10ra_site1_sap_16_mot_HHH_b2_08144_af2_000000046_0001_38_52_H_._HHH_b2_08331_0001_0000200020_0000002_0_0001 (protein)
chain: SSSSNAAEYLVRQALRAARLAKENNDPELVKRALEIAERIAENANDPELKELVEEVEEELESSSS
B30: il10ra_site1_normal_mot_HHH_b1_05326_000000242_0001_1_20_H_._HHH_b2_08124_0001_0000100011_0000002_0 (protein)
chain: SSSSSSDEFLRLLRRIFRLLLRGNPEEAQELLEELEELAEELNDPAARRAVEILKEAASSSSSSS
B31: il10ra_site1_normal_mot_HHH_b1_02809_af2_000000277_0001_40_57_H_._HHH_b2_07682_0001_0000300022_0000001_0_af2pred_0001 (protein)
chain: SSSSSRDEEAVRRALRLAKWLREAGDEEAVRKYLKAAKILAKRIGDPELEELVERVEEHLSSSSS
B32: il10ra_site1_normal_mot_HHH_b2_00273_000000062_0001_23_39_H_._HHH_b2_06821_0001_0000300032_0000001_0 (protein)
chain: SSSSEIEEFIEEVEERVRELVERGDTEEALQLLWEAAKLVAENNDEEALRILMELLRLVFRSSSS
B33: il10ra_site1_normal_mot_HHH_b2_01235_000000294_0001_1_18_H_._HHH_b1_05611_0001_0000600040_0000001_0_af2pred_0001 (protein)
chain: SSSSDVTERVLELLREALKLLKDGNPEEAREVLEEAEELAEEGNDELLRHLIEFAQEEIDSSSSS
B34: il10ra_site1_sap_16_mot_HHH_b2_03220_af2_000000223_0001_23_40_H_._HHH_b1_06161_af2_0001_0000300008_0000002_0_0001 (protein)
chain: SSSSSSDEEAAELIREISKVLAEGDRERVEELLEELEKLAEELGDPAARIYVEFVKQLLSSSSSS
B35: il10ra_site1_sap_21_mot_HHH_b1_05357_000000034_0001_23_39_H_._HHH_b2_05349_0001_0000600054_0000001_0_0001_af2pred_0001 (protein)
chain: SSSSNREQRVAELLARALRAAAEGNPEEAERLLEEARELAEELNDEELERAIEILKRYVERSSSS
B36: il10ra_site1_sap_23_mot_0eddeacbb14b769e73e254714f31e2f9_0001_af2_000000127_0001_37_51_H_._HHH_b1_00538_0001_0000500024_0000001_0_0001 (protein)
chain: SSSSSEEEEKAKELIELLEELAKEGDPEEFNRVALEAVRLVLELGDAELLRELWELFKSVSSSSS
B37: il10ra_site1_normal_mot_HHH_b1_08477_000000091_0001_40_57_H_._HHH_b1_03479_0001_0000200016_0000001_0 (protein)
chain: SSSSSEEEERVRQALRFAEALYKSGNPEAAESLLRVLVQSLRRLGNEELVELVEQVLEELNSSSS

biological target: il10ra, Q13651; assay: yeast display titration
Sequence (Q13651 whole entry): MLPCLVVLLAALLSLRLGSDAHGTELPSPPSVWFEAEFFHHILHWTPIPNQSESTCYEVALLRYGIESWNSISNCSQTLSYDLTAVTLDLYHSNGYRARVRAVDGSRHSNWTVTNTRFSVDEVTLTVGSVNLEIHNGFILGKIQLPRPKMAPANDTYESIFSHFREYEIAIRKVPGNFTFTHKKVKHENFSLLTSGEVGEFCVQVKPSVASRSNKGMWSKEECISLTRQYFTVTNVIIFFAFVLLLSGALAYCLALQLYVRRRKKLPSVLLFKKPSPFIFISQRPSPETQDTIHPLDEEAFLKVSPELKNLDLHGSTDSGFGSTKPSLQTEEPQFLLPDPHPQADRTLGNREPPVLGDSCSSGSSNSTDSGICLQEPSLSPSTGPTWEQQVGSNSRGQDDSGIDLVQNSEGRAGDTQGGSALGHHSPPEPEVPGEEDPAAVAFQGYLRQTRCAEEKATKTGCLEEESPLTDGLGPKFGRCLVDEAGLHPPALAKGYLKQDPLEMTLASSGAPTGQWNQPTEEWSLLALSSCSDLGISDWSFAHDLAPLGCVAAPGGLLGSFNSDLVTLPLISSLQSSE

Apparent Kd, inactive:
B1 no binding seen
B2 no binding seen
B3 no binding seen
B4 no binding seen
B5 no binding seen
B6 no binding seen
B7 no binding seen
B8 no binding seen
B9 no binding seen
B10 no binding seen
B11 no binding seen
B12 no binding seen
B13 no binding seen
B14 > 1760 nM
B15 > 786 nM
B16 no binding seen
B17 no binding seen
B18 no binding seen
B19 no binding seen
B20 no binding seen
B21 no binding seen
B22 no binding seen
B23 no binding seen
B24 > 1500 nM
B25 no binding seen
B26 no binding seen
B27 no binding seen
B28 no binding seen
B29 no binding seen
B30 no binding seen
B31 no binding seen
B32 no binding seen
B33 no binding seen
B34 no binding seen
B35 no binding seen
B36 no binding seen
B37 no binding seen
